Drawing on PubChem BioAssay (Tox21), this text covers Potency and outcome for 30 compounds.

Several values for one entry are separate records, joined by “and”; a condition that tells them apart may be missing. Equal entries are not always repeated. Records with an inconclusive call do not appear. The source holds several records for some structures; these can differ, active in one and inactive in another. Activity calls are given as the source filed them. Unless noted, the call rests on the fitted dose curve; in most records, active means well fitted curve in the direction sought with a large enough effect in the repeat runs; inconclusive means weak or mixed curves; inactive means no such curve, though single readings can be large; an effect the other way counts as inactive or inconclusive.

Experiment [1] can be described thus: qHTS assay to identify small molecule antagonists of the glucocorticoid receptor (GR) signaling pathway - cell viability counter screen (AID 720693). Further: nearly all actives have a fitted effect of over 55% in size. Background: qHTS replaces the single test concentration by a dilution series.
Experiment [2] can be described thus: qHTS assay for identifying genotoxic compounds that show differential cytotoxicity against isogenic chicken DT40 cell lines with known DNA damage response pathways - wild type cell line (AID 743012). Further: nearly all actives have a fitted effect of over 60% in size. Further: potency means the concentration at half of the fitted maximal effect. In outline:
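Wild type DT40, 300 cells/well, ~0.5 h settle at 37 C/5% CO2; compounds in DMSO added by pintool; 40 h at 37 C/5% CO2; CellTiter-Glo, 30 min RT; luminescence.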

Experiment [3] can be described thus: qHTS assay for identifying genotoxic compounds that show differential cytotoxicity against isogenic chicken DT40 cell lines with known DNA damage response pathways - Rev3 mutant cell line (AID 743014). Further: nearly all actives have a fitted effect of over 55% in size. Further: potency means the concentration at half of the fitted maximal effect.
The nature of experiment [4]: qHTS assay for identifying genotoxic compounds that show differential cytotoxicity against isogenic chicken DT40 cell lines with known DNA damage response pathways - Rad54/Ku70 mutant cell line (AID 743015). Further: nearly all actives have a fitted effect of over 60% in size. Further: potency means the concentration at half of the fitted maximal effect.
Experiment [5] is described as follows: qHTS assay to identify small molecule antagonists of the androgen receptor (AR) signaling pathway - cell viability counter screen (AID 743033; further: nearly all actives have a fitted effect of over 45% in size; further: potency means the concentration at half of the fitted maximal effect).
A short description of experiment [6]: qHTS assay to identify small molecule antagonists of the androgen receptor (AR) signaling pathway using the MDA cell line - cell viability counter screen (AID 743041; further: nearly all actives have a fitted effect of over 45% in size; further: potency means the concentration at half of the fitted maximal effect). In outline: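 MDA-kb2 AR-luc human breast carcinoma cells (MMTV-luciferase, AR/GR responsive) were treated with compounds plus R1881 agonist for 16 h at 37 °C. Viability was read as CellTiter-Fluor fluorescence in the same wells as the reporter assay.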

For experiment [7], the target named is Androgen receptor (Homo sapiens) (UniProt P10275). The experiment in a line: qHTS assay to identify small molecule antagonists of the androgen receptor (AR) signaling pathway (AID 743035; active means well fitted inhibition curve with a large enough effect in the signal ratio in the repeat runs, not every such curve was filed as active; the % refers to the signal ratio). In outline: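 Fluorescence from a beta-lactamase FRET substrate (LiveBLAzer B/G, 2 h, room temperature) measured inhibition of R1881-stimulated signaling in GeneBLAzer AR-UAS-bla HEK293 cells exposed to compound for 16 h at 37C.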

The target is the same in experiment [8]. As to the kind of experiment: qHTS assay to identify small molecule agonists of the androgen receptor (AR) signaling pathway using the MDA cell line (AID 743040; further: nearly all actives have a fitted effect of over 20% in size). In outline:
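MDA-kb2 breast carcinoma cells stably carrying an MMTV-driven luciferase reporter (AR- and GR-responsive) were seeded and held 5 h at 37C, 0% CO2, then exposed to compounds in DMSO for 16 h. Luminescence was read 30 min after ONE-Glo addition.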

The target is the same in experiment [9]. As to the kind of experiment: qHTS assay to identify small molecule antagonists of the androgen receptor (AR) signaling pathway using the MDA cell line (AID 743042; further: nearly all actives have a fitted effect of over 55% in size). In outline:
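MDA-kb2 cells (human breast carcinoma, stably carrying an MMTV-luciferase reporter responsive to AR and GR) were plated at 3,000 cells/well and preincubated 5 hr at 37C, then given compound plus R1881 agonist for 16 h. ONE-Glo luminescence was read.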

Experiment [10] has the same target. As to the kind of experiment: qHTS assay to identify small molecule agonists of the androgen receptor (AR) signaling pathway (AID 743036; active means well fitted activation curve with a large enough effect in the signal ratio in the repeat runs, with a control signal flat, not every such curve was filed as active; the % refers to the signal ratio). Put shortly: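 AR-bla HEK293 cells, 2,000/well; 4 h preincubation 37C/5% CO2; compound (DMSO) 16 h at 37C; LiveBLAzer B/G FRET substrate 2 h RT; fluorescence intensity read-out.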

Chain of Androgen receptor (Homo sapiens) (P10275 whole entry, looked up): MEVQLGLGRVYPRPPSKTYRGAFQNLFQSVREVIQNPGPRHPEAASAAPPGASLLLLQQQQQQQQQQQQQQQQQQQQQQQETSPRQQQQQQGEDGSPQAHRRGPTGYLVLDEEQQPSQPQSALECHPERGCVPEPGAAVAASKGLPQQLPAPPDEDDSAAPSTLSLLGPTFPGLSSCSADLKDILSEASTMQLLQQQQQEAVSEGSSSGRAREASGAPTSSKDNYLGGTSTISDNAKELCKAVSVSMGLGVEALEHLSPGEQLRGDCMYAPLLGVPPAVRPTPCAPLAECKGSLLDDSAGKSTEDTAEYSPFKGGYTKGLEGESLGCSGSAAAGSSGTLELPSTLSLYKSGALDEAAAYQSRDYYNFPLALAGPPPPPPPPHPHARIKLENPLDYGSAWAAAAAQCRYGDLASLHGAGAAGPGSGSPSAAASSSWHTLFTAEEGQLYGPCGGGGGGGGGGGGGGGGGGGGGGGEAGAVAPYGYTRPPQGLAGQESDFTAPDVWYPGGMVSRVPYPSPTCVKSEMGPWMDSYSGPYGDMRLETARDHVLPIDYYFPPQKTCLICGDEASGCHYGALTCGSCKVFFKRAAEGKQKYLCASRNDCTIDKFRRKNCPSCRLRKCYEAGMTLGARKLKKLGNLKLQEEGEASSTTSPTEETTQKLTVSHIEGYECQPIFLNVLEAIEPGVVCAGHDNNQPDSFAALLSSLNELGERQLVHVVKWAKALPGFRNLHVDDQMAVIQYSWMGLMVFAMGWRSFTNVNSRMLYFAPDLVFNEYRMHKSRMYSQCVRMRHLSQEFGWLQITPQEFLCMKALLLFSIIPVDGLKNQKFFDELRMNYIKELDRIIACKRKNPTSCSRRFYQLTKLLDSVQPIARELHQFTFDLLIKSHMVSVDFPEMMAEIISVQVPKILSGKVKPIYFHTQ

Take `CC(=O)CC(=O)c1ccccc1`: the Potency entry in [1], in [2], in experiment [3], in experiment [4], in experiment [5] and in [6] was “inactive” throughout.
For `CC(=O)OCCc1ccccc1`, the Potency result in [1], in experiment [2], in experiment [3], in experiment [4], in experiment [5] and in experiment [6] was “inactive” throughout.
On to `CCCCCC/C=C/C=O`, for which the Potency result in experiment [1], in [2], in experiment [3], in experiment [4], in experiment [5] and in experiment [7] was “inactive” each time.
With `O=C(O)Cc1sc(-c2ccccc2)nc1-c1ccc(Cl)cc1`, the Potency entry in experiment [1], in experiment [2], in [3], in [4], in experiment [5] and in experiment [7] was “inactive” throughout. For the same compound, the Potency entry in [8], in experiment [6] and in experiment [9] was “inactive” throughout.
On to `CN(C)CCCOc1nn(Cc2ccccc2)c2ccccc12`, for which the Potency entry in experiment [1], in experiment [5] and in experiment [6] was “inactive” each time. Further, the Potency in [2] was 12.7 µM (active); in experiment [3], 12.7 µM (active); in [4], 11.4 µM (active).
As for `O=C(c1ccc(O)cc1)c1ccc(O)cc1`, the Potency entry in experiment [1], in experiment [2], in experiment [3], in experiment [4], in [5] and in experiment [8] was “inactive” each time. The Potency entry in experiment [6] and in experiment [9] was “inactive” throughout.
On to `Oc1ccc(C(O)CNCCCCCCNCC(O)c2ccc(O)c(O)c2)cc1O` (stereo unspecified), for which the Potency result in experiment [1] is “inactive”. Besides, the results for the Potency in experiment [2] and in experiment [3] were 26.6 µM (active) and 29.8 µM (active), respectively.
On to `O=C(O)COC(=O)Cc1ccccc1Nc1c(Cl)cccc1Cl`, for which the Potency entry in experiment [1], in [2], in [3], in experiment [4], in [5] and in experiment [7] was “inactive” each time. The Potency entry in experiment [8], in experiment [6] and in experiment [9] was “inactive” throughout. For the same compound, the compound was called inactive in experiment [10].
As for `CC(C)NCC(O)COc1ccc(CC(N)=O)cc1` (stereo unspecified), the Potency result in [1], in experiment [2], in experiment [3], in experiment [4], in experiment [5] and in experiment [6] was “inactive” each time.
Turning to `O=C(O)C(c1ccc(Cl)cc1)c1ccc(Cl)cc1`, the Potency result in experiment [1], in experiment [2], in experiment [3], in experiment [4], in experiment [5] and in experiment [6] was “inactive” each time.
`NCc1ccccc1`: the Potency result in experiment [1], in [2], in experiment [3], in experiment [4], in experiment [5] and in [6] was “inactive” in each case.
Regarding `Nc1nc(N)c(-c2ccccc2)s1`, the Potency entry in [1], in experiment [2], in [3], in [4], in experiment [5] and in experiment [6] was “inactive” in each case.
In the case of `NC[C@H]1O[C@H](O[C@H]2[C@H](O)[C@@H](O[C@H]3O[C@H](CO)[C@@H](O)[C@H](N)[C@H]3O)[C@H](N)C[C@@H]2N)[C@H](O)[C@@H](O)[C@@H]1O`, the Potency entry in experiment [1], in [2], in [3], in [5] and in experiment [6] was “inactive” each time. Moreover, in experiment [4], the Potency result was “inactive and 1.89 µM (active)”.
On to `CCCCCCCCCCCCCCCC(=O)OC/C=C(C)/C=C/C=C(C)/C=C/C1=C(C)CCCC1(C)C`, for which the Potency result in experiment [1], in [2], in experiment [3], in experiment [4], in [5] and in [6] was “inactive” each time.
Regarding `CCCCCCCCCCCCCCCCCBr`, the Potency entry in experiment [1], in [2], in experiment [3], in experiment [4], in experiment [5] and in experiment [6] was “inactive” throughout.
With `CCCCCCCCN(C)C`, the Potency result in [1], in experiment [2], in experiment [3], in [4], in experiment [5] and in experiment [6] was “inactive” in each case.
`CCCCCCCCCC(=O)OCC`: the Potency result in experiment [1], in experiment [2], in experiment [3], in experiment [4], in experiment [5] and in experiment [6] was “inactive” in each case.
On to `CCOC(=O)CC(C)C`, for which the Potency result in experiment [1], in experiment [2], in [3], in experiment [4], in [5] and in experiment [6] was “inactive” in each case.
`C=CCCCCCC`: the Potency result in [1], in experiment [2], in [3], in experiment [4], in [5] and in experiment [6] was “inactive” in each case.
For `CN1CCC(=C2c3ccccc3CCc3sccc32)CC1`, the Potency result in experiment [1], in experiment [5] and in [6] was “inactive” throughout. The Potency is 6.68 µM (active) in experiment [2], 15 µM (active) in experiment [3] and 11.9 µM (active) in experiment [4].
Regarding `Cc1ccc(C)o1`, the Potency result in [1], in experiment [2], in [3], in experiment [4], in [5] and in experiment [6] was “inactive” each time.
On to `O=C(c1ccccc1)c1ccc2n1CCC2C(=O)O` (stereo unspecified), for which the Potency entry in [1], in [2], in experiment [3], in experiment [4], in [5] and in experiment [6] was “inactive” throughout.
Consider `CC/C(=C\C(=N/O)C(N)=O)C(C)[N+](=O)[O-]` (stereo unspecified), for which the Potency entry in experiment [1], in experiment [5] and in experiment [6] was “inactive” each time. The Potency in experiment [2] was 30.6 µM (active); in experiment [3], 24.3 µM (active); in [4] it was 30.6 µM (active).
`Cc1c(Cn2ccnc2)c2ccccc2n1CCC(=O)O`: the Potency entry in experiment [1], in experiment [2], in experiment [3], in [4], in experiment [5] and in experiment [6] was “inactive” in each case.
`CCCCCCOC(=O)CCC`: the Potency entry in experiment [1], in [2], in [3], in experiment [4], in experiment [5] and in experiment [6] was “inactive” each time.
Take `C[C@H](CCC(=O)O)[C@H]1CC[C@H]2[C@@H]3[C@H](O)C[C@@H]4C[C@H](O)CC[C@]4(C)[C@H]3CC[C@]12C`: the Potency entry in experiment [1], in experiment [2], in experiment [3], in [4], in experiment [5] and in experiment [6] was “inactive” in each case.
Turning to `COCCCCCCCCOCCC[Si](C)(O[Si](C)(C)C)O[Si](C)(C)C`, the Potency result in [1] is “inactive”. In addition, the Potency in experiment [2] is 5.45 µM (active); in [3] it was 6.11 µM (active); in experiment [4] it was 6.11 µM (active); in [5] it was 6.92 µM (active); in experiment [6], 21.7 µM (active).
Take `COC(=O)C(C)=O`: the Potency result in [1], in experiment [2], in experiment [3], in experiment [4], in experiment [5] and in [6] was “inactive” throughout.
As to `CC(=O)O[C@H]1C[C@@H]2CC[C@@H]3[C@H](CC[C@@]4(C)[C@H]3C[C@H]([N+]3(C)CCCCC3)[C@@H]4OC(C)=O)[C@@]2(C)C[C@@H]1N1CCCCC1`, the Potency result in [1], in [2], in [3], in experiment [4], in experiment [5] and in [6] was “inactive” each time.
On to `OC(CCN1CCCCC1)(c1ccccc1)C1CCCCC1` (stereo unspecified), for which the Potency entry in experiment [1], in [3], in [4], in [5] and in experiment [6] was “inactive” throughout. Moreover, the Potency in [2] was 26.6 µM (active).
